From PubChem BioAssay (Tox21)
Where “and” joins values, the source holds several entries; their conditions need not be identical. Identical values can stand only once. Results filed as inconclusive are left out. Some structures have more than one record in an assay (separate samples or runs), and their calls can disagree. Calls of active or inactive are those of the source. Calls follow the shape of the dose curve; as a rule, active = well fitted cell-killing curve with a large enough effect in the repeat runs; inconclusive = weak or mixed curves, or effect the other way; inactive = flat fitted curve, though single readings scatter.

Test: qHTS RealTime-Glo MT Cell Viability Assay in HEK293 cells - 40 hour (AID 1224874); also: nearly all actives have a fitted effect of over 50% in size
Settings: RealTime-Glo luminescence; max response: hits give low values
Description: U.S. Tox21 Program National Center for Advancing Translational Sciences [NCATS] NIH Chemical Genomics Center [NCGC] U.S. Environmental Protection Agency [EPA] National Institutes of Environmental Health Sciences [NIEHS] National Toxicology Program [NTP] U.S. Food and Drug Administration [FDA] Tox21 Assay Overview: Measure of cell viability is critical in the cell-base assay. Analysis of cell viability is necessary for the characterization of cell responses to cytotoxic drugs and environmental stress. A RealTime-Glo MT Cell Viability Assay to monitor cell viability in real time of continues cell culture during 40 hours of compound treatment was used to screen Tox21 10K library compounds in Hek293 cells. The RealTime-Glo MT Cell Viability Assay is a nonlytic, homogeneous, bioluminescent method to measure cell viability in real time using a simple, plate-based method. The assay involves adding NanoLuc luciferase and a cell-permeant prosubstrate to cells in culture. Viable cells reduce the proprietary prosubstrate to generate a substrate for NanoLuc luciferase. This substrate diffuses from cells into the surrounding culture medium, where it is rapidly used by the NanoLuc Enzyme to produce a luminescent signal. The signal correlates with the number of viable cells, making the assay well suited for cytotoxicity studies.
Tox21 Assay Protocol Summary: The mixture of Hek293 cell suspension and reagents were dispensed at 600cells/6 ul/well in 1536-well tissue culture treated black solid bottom plates using a Multidrop dispenser. After the assay plates were incubated at a 37 C/5% CO2 incubator for 5 hours, 23 nL of compounds dissolved in DMSO, positive and negative controls was transferred to the assay plate by a pintool work station. The plates were incubated at 37 C for 40 hours. The luminescence intensity were measured at 0h, 8h, 16h, 24h, 32h and 40h time points using ViewLux plate reader during compound treatment.
% is scaled to controls: 0 for no effect and ±100 for the full control effect; potency is read from the fitted curve at half-maximal effect.

SMILES	Potency	max response
Oc1c(Cl)c(Cl)cc(Cl)c1Cl	47.6 µM (active)	–
CC(=O)/C=C/c1ccc2c(c1)OCO2	–	-11.6% (inactive)
CC1(c2ccc(Oc3ccccc3)cc2)OC(=O)N(Nc2ccccc2)C1=O (stereo not given)	49.3 µM (active)	–
c1ccc2c(c1)[nH]c1cnccc12	–	0.679% (inactive)
O=[N+]([O-])c1cc(Cl)ccc1Cl	–	-0.799% (inactive)
CC(C)C(=O)Cl	–	0.629% (inactive)
C=CCC1=C(C)C(OC(=O)C2C(C=C(C)C)C2(C)C)CC1=O (stereo not given)	41.2 µM (active)	–
C[C@@H](Oc1ccc(Cl)cc1Cl)C(=O)O	–	0.534% (inactive)
CC(=O)[O-].[Tl+]	27.7 µM (active)	–
CCc1nn(C)c(C(=O)NCc2ccc(C(C)(C)C)cc2)c1Cl	0.0977 µM (active)	–
CCc1cc(C)cc(CC)c1-c1c(OC(=O)C(C)(C)C)n2n(c1=O)CCOCC2	–	-25.1% (inactive)
[Hg+2].[I-].[I-]	2.45 µM (active)	–
CC(C)CCCCCOC(=O)c1ccccc1C(=O)OCCCCCC(C)C	–	-3.2% (inactive)
Nc1ccccc1C(=O)Oc1ccc2ccccc2c1	–	-20.2% (inactive)
CC(C)(C)c1ccc(CSc2cnn(C(C)(C)C)c(=O)c2Cl)cc1	0.0069 µM (active)	–
COc1cc(N)c(Cl)cc1C(=O)NC1CN2CCC1CC2 (stereo not given)	–	-15.3% (inactive)
Nc1ccc([N+](=O)[O-])cc1Cl	–	-7.63% (inactive)
Cc1ccc(C(=O)Cl)cc1	–	-5.57% (inactive)
Clc1ccc(CO/N=C(\Cn2ccnc2)c2ccc(Cl)cc2Cl)c(Cl)c1	21.3 µM (active)	–
CCCCCCCCCCCCCCCC[N+](C)(C)C	8.4 µM (active) and 21.9 µM (active) and 9.52 µM (active)	–

SMILES	Potency	max response
CC(C)CCCCCCCOP(=O)(Oc1ccccc1)Oc1ccccc1	–	-33.6% (inactive)
CN(C)C1CSSSC1	–	3.22% (inactive)
CCCCCCCCCBr	–	-6.03% (inactive)
Cn1[nH]nnc1=S	–	4.93% (inactive)
CCN	–	19.6% (inactive)
CCOCn1c(-c2ccc(Cl)cc2)c(C#N)c(Br)c1C(F)(F)F	4.36 µM (active)	–
Oc1ccccc1Br	–	3.02% (inactive)
CCOCCOC(C)=O	–	4.22% (inactive)
Cc1cc(C(C)(C)c2cc(C)c(O)c(C)c2)cc(C)c1O	18.9 µM (active)	–
COc1ccc(N)cc1N	50.5 µM (active)	-27.7% (inactive)
O=C1c2ccccc2C(=O)C1C(=O)C(c1ccccc1)c1ccc(Cl)cc1 (stereo not given)	–	-21.2% (inactive)
Cc1cccc(OP(=O)(Oc2cccc(C)c2)Oc2cccc(C)c2)c1	–	5.97% (inactive)
O=[N+]([O-])c1c2ccccc2cc2ccccc12	–	1.8% (inactive)
Clc1ccc(COC(Cn2ccnc2)c2ccc(Cl)cc2Cl)cc1 (stereo not given)	16.2 µM (active) and 24.4 µM (active)	–
COC12CC[C@@]3(C[C@@H]1C(C)(O)C(C)(C)C)[C@H]1Cc4ccc(O)c5c4[C@@]3(CCN1CC1CC1)[C@H]2O5 (stereo not given in full)	24.4 µM (active)	–
CCCCCCCCCCCCBr	–	-12.1% (inactive)
Nc1ccc(Cc2ccc(N)c(Cl)c2)cc1Cl	23.7 µM (active)	–
C[C@H]1CC[C@@H]2[C@@H](C)[C@H]3[C@H](C[C@H]4[C@@H]5CC=C6CC(O[C@@H]7O[C@H](CO)[C@H](O)[C@H](O[C@@H]8O[C@H](CO)[C@@H](O)[C@H](O)[C@H]8O)[C@H]7O[C@H]7O[C@@H](C)[C@H](O)[C@@H](O)[C@H]7O)CC[C@]6(C)[C@H]5CC[C@]34C)N2C1 (stereo not given in full)	14.3 µM (active)	–
ClC1=C(Cl)C2(Cl)C3C(Cl)C=CC3C1(Cl)C2(Cl)Cl (stereo not given)	49.2 µM (active) and 49 µM (active)	–
